According to publication PMC13494018:
A number with no mark means an inactive call. How the calls were made is not given here.

B1: d8r1_design_ppi_753_dldesign_0_cycle1_af2pred (protein)
chain: NAAAKAALAAAKAAVEGASLLVEVAEKEGSKGMLEAAKRVAEEAIAAAEKAAKLGATEEAAKLKAQAKEVKKRAEKLE
B2: d8r1_design_ppi_674_dldesign_0_cycle1_af2pred (protein)
chain: SEEKINQAWIDTSKASELILAGEELSVTDPEKGAALIEKGRALAEEAAKAVPSKAEAILSTAEKTLEVAKARAAEVAA
B3: d8r1_design_ppi_1265_dldesign_0_cycle0_af2pred (protein)
chain: SETEEGAKALIRAAANAAKYLAKKYGELAKKLAELVKKALEAGPEEAVKYLEEAAALAKEAGQKTGGTKAFAALQATLKKAAELKKK
B4: d8r1_design_ppi_1381_dldesign_0_cycle1_af2pred (protein)
chain: AAARQELVDRALAALDAARAASPEEAVAIAPKAYGLAVMVGEDPRVQAALEAAAAANPAAAPILNEALALARATAAAQAAARAAA
B5: d8r1_design_ppi_400_dldesign_0_cycle0_af2pred (protein)
chain: SAELAAIKAAAENARAGAILLAKESKAETALKFNEAAKERLLKLAAATADAKAAKAVVEEEAKKAEEEIKKIGEE
B6: d8r1_design_ppi_1136_dldesign_0_cycle1_af2pred (protein)
chain: AAEKEARDLAAADNAIALVKKMLEAGVSPENALATAEAAAALLSPAARARLLAAARAIVAAHEAAKAAAAA
B7: d8r1_design_ppi_700_dldesign_0_cycle1_af2pred (protein)
chain: EETKKKRDEYVKKAGEALLKADPTLTAQAAAIKDAAYNAGPAALMAAMAAAYKAAVAANPANAPYAAEAVNYAAKAAIYAKEA
B8: d8r1_design_ppi_416_dldesign_0_cycle0_af2pred (protein)
chain: SEEAARILAETLGTISAQTAAAKAAAAAGDVEAARAAAAAARAAAEEGAKRLEELGNKSGAEALRSIGAATAAHIKALAAKAAA
B9: d8r1_design_ppi_592_dldesign_0_cycle1_af2pred (protein)
chain: GDAEDAVRAAENALKSAENYLAKADTLEQAQKAINAAKGAREFIKYAAKLGADPATVAALEKKANAVEEAAKAKAKALA
B10: d8r1_design_ppi_996_dldesign_0_cycle1_af2pred (protein)
chain: SASDIKAAQKAAAAVLRVAAERFPEVAAVAEPAAETAYNGDAETAIKAILEAAEAIRAAAARLPGGAELRAYADALENIAALLKRLAA
B11: d8r1_design_ppi_700_dldesign_0_cycle0_af2pred (protein)
chain: SENKAKMEEHLAKAKEALLKGDPAAAPLAEAMAKAAKEEGPAALMAAAAAAYAAVVAADPSAAPLASQALAHAAKAAIYLGDS
B12: d8r1_design_ppi_1339_dldesign_0_cycle0_af2pred (protein)
chain: DEAWLAEIKALVSAAVAAAREGDVAALAAAQAAAAALAAAAPASVKPAAANATAGIATLLELTKERLEEKA
B13: d8r1_design_ppi_419_dldesign_0_cycle1_af2pred (protein)
chain: SALEEKAKEAIEKMEKAAEELKKAAAELKKLDPEAGAAAEAALEAHLAILELAKKFSTKVTLNVAEAMTRGLERALKEAKARIAALK
B14: d8r1_design_ppi_508_dldesign_0_cycle1_af2pred (protein)
chain: AGKEALAKAIAEVKELVTAAMLANQKSREEGIKTAKEQAEKAKKLAEEAKASPLAAEIVKVLQSGRDFLEKLAEMLKES
B15: d8r1_design_ppi_897_dldesign_0_cycle1_af2pred (protein)
chain: NPEAKDAALVKIGEGASYVAAASGDTAVARTVFTTSYTGVQEGNLEAAAAAAVATVAAAVDAATAARVAALAAAAVAAYKA
B16: d8r1_design_ppi_412_dldesign_0_cycle1_af2pred (protein)
chain: AKAAQLRATSDLYALAYIAEKKVGKALADKLRAAAASGDPAAMLAAAEEAAKAIGEIGKRLYERLVAALA
B17: d8r1_design_ppi_323_dldesign_0_cycle1_af2pred (protein)
chain: SALEEAKRAIAEARELAAEAKARGPAAAPAAAIAANAIAGAELLVELGSYEAATAVARAGIRVARAYLAAV
B18: d8r1_design_ppi_1038_dldesign_0_cycle1_af2pred (protein)
chain: SDKRLAKNTAEAILRRTKELAKKAAAATAEEAKALAAIAEKGAKSAEAVAKKSGDEETKKLAKEAKEAAKKAKE
B19: d8r1_design_ppi_266_dldesign_0_cycle0_af2pred (protein)
chain: SKVEEAKERFEKVVEEAEKKVKEALAKAKTAEEALKASIEAIKEAASEIAKIYSEVGEEVADLAVEALARLSALTAEAKAAAAKKAAA
B20: d8r1_design_ppi_118_dldesign_0_cycle0_af2pred (protein)
chain: GLVSLLRAAKNTLESAIEAEDAEKAAKYLAGAAQLLEGAAKLDPRVEPAAKLAKEAAAAAKADIEKGKAKAKEALKAVEELLKEAEEE
B21: d8r1_design_ppi_536_dldesign_0_cycle0_af2pred (protein)
chain: SKDEEIAKLLLKTAEAARKDAKKALELAKELKKLGNKNQGGAIVTLLQAAVENKGAAGKSALAGAVKLAEAKAEDLLAK
B22: d8r1_design_ppi_305_dldesign_0_cycle1_af2pred (protein)
chain: AEEALKLLAEAAAAASPEVAALANQALALLKQAENPEAMKQAIALLNAAYLAADPAIQPLIRRALQLAMQVLAKADR
B23: d8r1_design_ppi_87_dldesign_0_cycle0_af2pred (protein)
chain: MEEEFDERMRKAAEYLAKMDAALAAIKAAGDRAEAEKLLAELRKAGEEMAKELGEAGKAIKEALEAQAQAALAA
B24: d8r1_design_ppi_219_dldesign_0_cycle1_af2pred (protein)
chain: DARLERVAKVTAEAYAKVAAVAAGEKLPLARRAAALLAAGGFSPEAAAEYFAEAKAIAAEIGPEAAAIIEEAGKAV
B25: d8r1_design_ppi_78_dldesign_0_cycle1_af2pred (protein)
chain: SMKKEEAKKVAEEARKAAKEAEELAKKIGDAKLAQQAKNIAAGADKAAEFGSLNMVKAFLREAKKLKEEAKKKLA
B26: d8r1_design_ppi_1135_dldesign_0_cycle1_af2pred (protein)
chain: DPREQFAAAVKEAAAALPDIADQVLALGEQALAAEGQAAADAMKAFVTLVTAAAAKASPEAAKAAGIAAANAMKAVSKIEE
B27: d8r1_design_ppi_790_dldesign_0_cycle1_af2pred (protein)
chain: KAEEAKALAEKAIAAAPDVDAAAEEIAAAVKLGTGEALVAAARAAAAAIRALGDPAAQARLLELAREHGSRTYAAVAAGLAIARAEAA
B28: d8r1_design_ppi_419_dldesign_0_cycle0_af2pred (protein)
chain: SELEEEARKAEEEFRAALAELEAAAAELEKLDPAAGATARRAAEGARGLLELAKKFSVKSQLNVAKSMLRGAERQLAAARARVAALK
B29: d8r1_design_ppi_679_dldesign_0_cycle1_af2pred (protein)
chain: ATAEARRAVVEEAIARITAALADRPQWAAKAAAVLERGARLGREAEAARAVAAMLEVLGYTEAAAVAAEAAERIAAL
B30: d8r1_design_ppi_645_dldesign_0_cycle0_af2pred (protein)
chain: KLEEAKEKLEKGKELLKKAKEDPENAIEYAKEALKEFSEASRLAAEAAKDEEYKEEAEELLKEANKLASEATQLLAKKASEEEK
B31: d8r1_design_ppi_1080_dldesign_0_cycle0_af2pred (protein)
chain: SMESVLKSAESLAEAARRLAAERAAEPELVLRAAENALAGGTKLGEARGPEVAKKVRERMEATLAEIRARLA
B32: d8r1_design_ppi_1423_dldesign_0_cycle0_af2pred (protein)
chain: STAEKIAKYNKFAEEAKAAAKRVAEEGEEAAKEAIETLKKLAKESDAETAETLNKLAEIAEEGGGSAALAAMQAAAVHFANKAAKLAA
B33: d8r1_design_ppi_290_dldesign_0_cycle1_af2pred (protein)
chain: SKAEAEKLKAQIEAAKAAGVAGDAATAAAAIAAITALADQAAALDPEYAAEVVNAANKAMLAVGDAREAKAAA
B34: d8r1_design_ppi_139_dldesign_0_cycle0_af2pred (protein)
chain: EELLEKLKEKAEKVKKLAEEGAEAEELEKARKELGAALSALTRAIAEASPELAAKGREAAAEAAKAAIKAGEKAEELKKA
B35: d8r1_design_ppi_1323_dldesign_0_cycle1_af2pred (protein)
chain: MKASIKHLIEQAKKYAKEAKETGSDALARAAASAAAAAAVLAKEAGDKELAKEAEKVAKEIAEVAPPSIAKYAKEAAKLAAE
B36: d8r1_design_ppi_1408_dldesign_0_cycle1_af2pred (protein)
chain: EESVKASILAAIERGARLLAAENPAAGVAALTVARVLTTTGGLGSAIAGAAAFAAIAAAATGARGAAIGGSVVSFTVKLVEMYK
B37: d8r1_design_ppi_456_dldesign_0_cycle1_af2pred (protein)
chain: SAQAAAAEKLRALADAIAAASPAYQPAANALRAAAVVAEKSGNGASALALLDAAIAAAAKVPGGAEWAAAIRAAAAEVRAAFA
B38: d8r1_design_ppi_321_dldesign_0_cycle1_af2pred (protein)
chain: GSNFEKAYYAGEAYSYAYAAVKEAKALVKALGDAAKPLLDEAEALLKKIEEVLKNGNLEEAKKMLEEAKALLEKVKAA

Molecular target: PDL1, Q9NZQ7
Sequence (Q9NZQ7 whole entry): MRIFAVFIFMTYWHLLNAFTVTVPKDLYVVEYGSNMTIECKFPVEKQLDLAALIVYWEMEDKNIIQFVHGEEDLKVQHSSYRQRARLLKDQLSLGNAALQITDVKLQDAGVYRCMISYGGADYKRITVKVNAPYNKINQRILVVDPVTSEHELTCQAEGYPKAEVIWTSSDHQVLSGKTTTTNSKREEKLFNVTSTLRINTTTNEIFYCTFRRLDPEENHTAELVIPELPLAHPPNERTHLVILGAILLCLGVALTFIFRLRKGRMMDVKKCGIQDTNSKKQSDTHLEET

| Binder | binding in a display sort |
| --- | --- |
| B1 | not found |
| B2 | not found |
| B3 | not found |
| B4 | not found |
| B5 | not found |
| B6 | not found |
| B7 | not found |
| B8 | binds (active) |
| B9 | not found |
| B10 | not found |
| B11 | not found |
| B12 | not found |
| B13 | not found |
| B14 | not found |
| B15 | not found |
| B16 | not found |
| B17 | not found |
| B18 | not found |
| B19 | not found |

| Binder | binding in a display sort |
| --- | --- |
| B20 | not found |
| B21 | not found |
| B22 | not found |
| B23 | not found |
| B24 | not found |
| B25 | not found |
| B26 | not found |
| B27 | not found |
| B28 | not found |
| B29 | not found |
| B30 | not found |
| B31 | not found |
| B32 | not found |
| B33 | not found |
| B34 | not found |
| B35 | not found |
| B36 | not found |
| B37 | not found |
| B38 | binds (active) |
